# An excerpt weighted towards active compounds, which were near 3.4% of everything screened.
# MEKK3 PB1 HTS = modulators (inhibitors or enhancers) of MEK5 binding to human MEKK3 PB1 domain; AID 1529; 290,000 compounds, 1.4% hits; binding response (% of control), % at 10 µM; bead-based flow cytometry, Alexa488-MEK5 binding to MEKK3; actives lie on both sides; 0 = blocked by unlabeled MEK5, 100 = vehicle;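 active means binding response more than 3 SD above or below the average of its plate-row segment, actives on both sides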;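 further: Alexa488 bead fluorescence after subtracting the streptavidin-only scavenger bead signal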
# MEKK2wt PB1 HTS = raises or lowers MEK5 binding to wildtype human MEKK2 PB1 domain; 290,000 compounds, 1.1% hits; binding response (% of control), % at 10 µM; bead flow cytometry, Alexa488-MEK5 binding to MEKK2 WT; actives lie on both sides; in the data active means binding response below about 67% or above about 130%
# NTR1 agonist = agonists of human neurotensin receptor NTR1. NTR1-U2OS beta-arrestin-GFP spot imaging, agonist mode. activation, % at 20 µM. 330,000 compounds, 0.17% hits. AID 493036;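 active means activation at or above 40% of the spot to cytoplasm intensity ratio, with at least 20 cells analyzed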;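 further: 0% = DMSO without peptide and 100% = 100 nM NTR1 peptide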
# MEKK2 mut-MEK5 = signal of MEK5 binding to mutant human MEKK2 PB1 domain. bead flow cytometry, Alexa488-MEK5 binding to MEKK2 mutant. percent response, % at 10 µM. 290,000 compounds, 0.35% hits. AID 1530; in the data active means percent response above about 24%, passing the limit was not always enough
# TMEM16A inh = mouse TMEM16A channel inhibition, primary screen; normalized B-score (activity score, 25-100; higher = stronger inhibition) at 10 µM; 310,000 compounds, 1.2% hits; AID 588511; HEK293 TMEM16A/YFP iodide influx fluorescence, ionomycin;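 active means ratio plate-corrected score three or more library SD toward inhibition, starting fluorescence score within five deviations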;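 further: score derived from kinetic fluorescence span divided by baseline fluorescence per well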
# Target sequence (Q8BHY3 whole entry, looked up): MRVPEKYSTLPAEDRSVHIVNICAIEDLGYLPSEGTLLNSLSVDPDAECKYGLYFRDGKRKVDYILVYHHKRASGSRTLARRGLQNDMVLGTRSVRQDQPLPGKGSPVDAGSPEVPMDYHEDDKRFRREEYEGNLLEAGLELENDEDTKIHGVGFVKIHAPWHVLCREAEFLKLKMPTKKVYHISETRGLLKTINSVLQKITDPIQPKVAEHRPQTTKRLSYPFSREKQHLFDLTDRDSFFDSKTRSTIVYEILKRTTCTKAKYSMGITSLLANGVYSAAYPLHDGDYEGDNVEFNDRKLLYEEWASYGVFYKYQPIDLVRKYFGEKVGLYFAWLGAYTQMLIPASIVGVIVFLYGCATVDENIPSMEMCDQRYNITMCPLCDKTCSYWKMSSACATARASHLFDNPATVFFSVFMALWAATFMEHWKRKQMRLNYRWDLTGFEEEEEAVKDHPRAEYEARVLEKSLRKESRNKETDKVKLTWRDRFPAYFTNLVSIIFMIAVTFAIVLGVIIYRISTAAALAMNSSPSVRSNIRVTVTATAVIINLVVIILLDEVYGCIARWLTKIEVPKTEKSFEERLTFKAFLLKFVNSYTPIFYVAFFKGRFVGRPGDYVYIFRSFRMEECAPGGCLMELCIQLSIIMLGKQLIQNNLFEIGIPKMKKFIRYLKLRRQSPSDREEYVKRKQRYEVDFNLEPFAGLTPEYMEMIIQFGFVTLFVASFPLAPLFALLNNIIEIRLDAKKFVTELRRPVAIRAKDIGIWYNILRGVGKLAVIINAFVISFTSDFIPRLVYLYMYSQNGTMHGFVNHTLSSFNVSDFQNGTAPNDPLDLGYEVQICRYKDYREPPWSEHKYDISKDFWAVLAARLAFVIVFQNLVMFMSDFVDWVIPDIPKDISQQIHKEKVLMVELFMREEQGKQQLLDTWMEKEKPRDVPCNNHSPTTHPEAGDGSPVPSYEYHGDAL
# ANO1 activ = activates or potentiates the mouse TMEM16A chloride channel; B-score at 10 µM; 340,000 compounds, 0.3% hits; HEK293 TMEM16A/YFP-H148Q/I152L, iodide quench fluorescence; stronger effect = lower value;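 active means fluorescence-ratio B-score plate-corrected deviation score at least 3 library SD below zero, with starting fluorescence score within 5 deviations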;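 further: channel opened by trigger with iodide after compound preincubation; score built on the fluorescence ratio of max minus min over baseline; more negative score means more quench and so TMEM16A activation or potentiation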
# Starred values were filed as active, the others as inactive; i = inactive; / = no result shown; [ ] = another dose, or the depositor's remark.
SMILES,MEKK3 PB1 HTS,MEKK2wt PB1 HTS,NTR1 agonist,MEKK2 mut-MEK5,TMEM16A inh,ANO1 activ
CC1Cc2nc(SCC(=O)Nc3ccc4c(c3)OCO4)n(CCc3ccccc3)c(=O)c2S1 (centres undefined),103,99,-1,-2,i,-5.2*
COc1ccc(OCc2nnc(SCC(=O)NNC(=O)c3ccc(C)cc3)n2C)cc1,103,103,1,1,i,i
COc1ccccc1/C=C/C(=O)NCC(=O)N/N=C/c1cc(Br)ccc1OC,101,95,1,-3,i,i
C[C@@H]1CCC[C@]2(O[C@H](CCO)C[C@H](O)[C@H]2O)O1,100,106,-1,3,i,i
O=C1OCCC1Sc1nnc(-c2ccc(Cl)cc2Cl)o1 (centres undefined),92,91,7,-11,25*,i
O=C(Nc1ccccc1)c1ccc(CSc2ncccn2)cc1,103,105,-2,11,i,i
O=C(Nc1nc(-c2ccccc2)cs1)C1CCCO1 (centres undefined),97,98,0,-2,i,i
Cc1ccc(CNC(=O)Cn2cccc2C(=O)c2ccccc2C)cc1,102,-1.0*,3,5,i,i
CCOC(=O)C1CCN(C(=O)c2ccc3c(c2)NC(=O)/C(=C/c2ccccc2)S3)CC1,98,98,6,-8,i,-50*
C=CCn1c(SCc2ccc(C(=O)Nc3nccs3)cc2)nnc1-c1ccc(C)c(Cl)c1,101,107,9,15,25*,i
CCN1CCN(S(=O)(=O)c2cc(OCC(=O)NC3CCCCC3)c(C)cc2Cl)CC1,3.0*[inhibitor],3.0*[inhibitor],0,-15,i,i
Cc1cccn2c(=O)c(/C=C(\C#N)C(=O)NC3CCS(=O)(=O)C3)c(Oc3ccc(F)cc3)nc12 (centres undefined),104,107,2,6,i,i
Cc1ccc(N2CN(Cc3ccco3)CNC2=S)c(C)c1,92,91,-2,-2,i,i
COc1ccc(/C=c2/sc3nc(-c4ccccc4)c(-c4ccccc4)n3c2=O)cc1,103,95,4,7,i,i
O=C(c1cc(S(=O)(=O)N2CCN(c3ccccc3)CC2)ccc1Cl)N1CCCC(C(F)(F)F)C1 (centres undefined),/,/,0,/,i,i
CN(C)S(=O)(=O)NCCNc1ccc(C(F)(F)F)cc1[N+](=O)[O-],96,102,2,-5,i,i
O=C1CCN(CCc2ccccc2)CCN1CCO,102,99,-1,-1,i,i
Cc1ccc(C)c(C(=O)COC(=O)CCN2C(=O)C3C4CCC(C4)C3C2=O)c1 (centres undefined),96,93,0,-2,/,i
CCCCOC(=O)Cn1c(=N)n(CCN2CCOCC2)c2ccccc21,102,99,0,1,i,i
CCOc1ccccc1NC(=O)CN(c1ccc(OC)cc1OC)S(=O)(=O)c1ccccc1[N+](=O)[O-],107,102,1,-2,i,-5.2*
CC(C)C(c1nnnn1Cc1ccccc1)N(Cc1ccco1)Cc1cccs1 (centres undefined),99,100,3,3,i,-14*
NCCCCCNC(=O)c1nc[nH]c1C(=O)NCC(=O)OCc1ccccc1,/,/,1,/,/,i
CCC(C(=O)Nc1cccc(C(F)(F)F)c1)c1ccccc1 (centres undefined),104,108,1,5,i,-6.6*
CCCCn1c(NC(=O)c2ccccc2Cl)c(C#N)c2nc3ccccc3nc21,85,76,18,-5,100*,i
O=C(N/N=C/c1cc(Cl)cc(Cl)c1O)c1ccncc1,102,102,0,-3,i,-8.8*
SMILES,MEKK3 PB1 HTS,MEKK2wt PB1 HTS,NTR1 agonist,MEKK2 mut-MEK5,TMEM16A inh,ANO1 activ
Cc1ccccc1N/N=C/c1sc(=O)n(Cc2cccc(C(=O)O)c2)c1Cl,94,91,5,2,25*,i
CC(C)COP(=O)(OCC(C)C)C(Nc1ccccc1)c1ccccc1 (centres undefined),96,101,8,-1,25*,i
COc1ccc(C#Cc2ccc3c(=O)c4ccccc4n(C)c3c2)cc1,97,79,8,-5,i,i
Cc1ccc(-n2[nH]c(C)c(/C=N/Nc3ccc([N+](=O)[O-])cc3[N+](=O)[O-])c2=O)cc1C,99,114,12,10,25*,i
Cc1cc(Br)ccc1NC(=O)CN(C)C(=O)C1CSC2(C)CCC(=O)N12 (centres undefined),/,/,7,/,/,i
CC(C)(C)n1nnnc1CN1C2CCC1CC(NC(=O)Nc1ccccc1)C2 (centres undefined),96,98,-2,-4,i,i
CC(=O)c1cccc(N(CC(=O)Nc2ccccc2C(=O)N2CCCC2)S(C)(=O)=O)c1,104,109,2,10,i,i
CCOC(=O)c1c(NC(=O)CSc2nc3ccccc3s2)sc(C(C)=O)c1C,103,100,2,3,25*,i
Cc1ccccc1CN(C)C(=O)CNC(=O)c1ccc2ccccc2c1,104,103,1,4,i,i
Cc1c(N=Cc2nc3ccccc3[nH]2)c(=O)n(-c2ccccc2)n1C,101,102,0,0,i,-13*
CC(C)CN(C(=O)COC(=O)c1nc(Cl)ccc1Cl)c1c(N)n(Cc2ccccc2)c(=O)[nH]c1=O,103,110,1,8,i,i
COc1ccc(CNC(=S)N/N=C(/C)c2ccccc2)cc1,104,100,4,1,25*,i
O=C1/C(=C\c2ccco2)SC(=S)N1c1ccccc1,103,94,7,6,i,i
COc1cccc(/C=N/Nc2snc(SC)c2C#N)c1O,104,102,10,1,100*,i
COc1ccc(N2CCN(C(=O)C(NC(=O)c3c(F)cccc3F)C(C)C)CC2)cc1 (centres undefined),95,96,1,-11,i,i
CC(Oc1ccc(F)cc1)C(=O)Nc1ccc(N2CCOCC2)cc1N1CCOCC1 (centres undefined),/,/,0,/,i,i
CC1=C/C(=N\OS(=O)(=O)c2ccccc2)C(C)=CC1=O,103,103,28,2,100*,-6.4*
O=C1Nc2cc(C(=O)NCCN3CCCCCC3)ccc2S/C1=C\c1ccccc1,110,219*,10,43*,i,i
COc1ccc(Nc2nnc(Cc3ccncc3)c3ccccc23)c(OC)c1,104,104,-1,2,i,i
O=C(O)CN1C(=O)/C(=C\c2ccc(OC(=O)c3ccco3)cc2)SC1=S,102,104,-1,-2,i,-5.9*
CCOC(=O)C1CCCN(C(=O)c2ccc(Cl)c(S(=O)(=O)N3CCCCC3)c2)C1 (centres undefined),106,103,1,-2,i,i
COc1cc(CCC(=O)OCC(=O)Nc2ccc(Br)cc2F)cc(OC)c1OC,102,99,0,-1,i,i
